Experimental findings from PMC7862700, “An all-to-all approach to the identification of sequence-specific readers for epigenetic DNA modifications on cytosine” are described below.

The first test has as its target T1, ELF5 (Homo sapiens, UniProt Q9UKW6-2 1-255).
T1 sequence: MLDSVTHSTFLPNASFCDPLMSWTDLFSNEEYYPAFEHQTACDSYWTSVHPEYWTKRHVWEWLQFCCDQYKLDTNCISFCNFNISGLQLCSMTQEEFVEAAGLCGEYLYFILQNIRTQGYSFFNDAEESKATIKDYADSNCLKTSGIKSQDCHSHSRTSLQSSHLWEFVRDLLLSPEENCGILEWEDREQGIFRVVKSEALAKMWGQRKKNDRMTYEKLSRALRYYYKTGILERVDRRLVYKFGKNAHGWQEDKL
The experiment in a line: DAPPL (digital affinity profiling via proximity ligation, sequencing); 10 mM Tris-HCl pH 7.5, 50 mM NaCl, 1 mM DTT, 4% glycerol, room temperature, 30 min; GST-TFs on glutathione beads, 16-mer random dsDNA library, 0.1% formaldehyde crosslink after washing; high values mean tight binding. To be noted: protein: recombinant; tags: N-terminal GST; dsDNA, one strand shown. In outline: (§1)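 Binding signal is given per hexamer as its read frequency for a factor divided by its frequency in the tag-only sample. GST-fused human transcription factors were expressed in yeast, captured on glutathione beads, barcoded with DNA and pooled with that sample, then incubated with 200 nmole of a 16-mer random double-stranded DNA library in Tris/NaCl/DTT/glycerol buffer for 30 min at room temperature. The pools were then washed, crosslinked, proximity-ligated, amplified by PCR and sequenced on an Illumina NextSeq500.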
Regarding CAAACT, the binding signal is 1.18 fold enrichment (6-mer frequency, TF over GST control).
On to ACGGCC, for which the binding signal is 1.02 fold enrichment (6-mer frequency, TF over GST control).
Regarding CATTTC, the binding signal was 2.15 fold enrichment (6-mer frequency, TF over GST control).
Take CGTTAT: the binding signal is 1.05 fold enrichment (6-mer frequency, TF over GST control).
Same read-out and setting: in the case of ATATGT it was 1.13 fold enrichment (6-mer frequency, TF over GST control); in that of GAAACG, 1.29 fold enrichment (6-mer frequency, TF over GST control); in that of ATGATT, 1.14 fold enrichment (6-mer frequency, TF over GST control).
As for CTGCCC, the binding signal is 1.19 fold enrichment (6-mer frequency, TF over GST control).
Turning to TCCGGG, the binding signal was 2.39 fold enrichment (6-mer frequency, TF over GST control).
In the case of CCCCCA, the binding signal was 1.24 fold enrichment (6-mer frequency, TF over GST control).
In the case of ATAGTT, the binding signal was 1.12 fold enrichment (6-mer frequency, TF over GST control).
In the case of ATGTAC, the binding signal was 1.28 fold enrichment (6-mer frequency, TF over GST control).
As to ATGGGT, the binding signal was 1.34 fold enrichment (6-mer frequency, TF over GST control).
With CCGAGC, the binding signal is 1.12 fold enrichment (6-mer frequency, TF over GST control).
On to CCCTTG, for which the binding signal was 1.1 fold enrichment (6-mer frequency, TF over GST control).
The same measure, in the same setting: in the case of TTGCTA it was 1.21 fold enrichment (6-mer frequency, TF over GST control); in that of CACAAC, 1.28 fold enrichment (6-mer frequency, TF over GST control); in that of GATTTG, 1.05 fold enrichment (6-mer frequency, TF over GST control).
Still for that read-out and setting: for GAAACA the value was 1.39 fold enrichment (6-mer frequency, TF over GST control); for GGATGC, 1.25 fold enrichment (6-mer frequency, TF over GST control); for CAGGAA, 2.12 fold enrichment (6-mer frequency, TF over GST control).
Regarding CCCATC, the binding signal is 1.21 fold enrichment (6-mer frequency, TF over GST control).
Regarding ACCCAC, the binding signal is 1.19 fold enrichment (6-mer frequency, TF over GST control).
In the case of CCTTAT, the binding signal was 1.73 fold enrichment (6-mer frequency, TF over GST control).
Turning to CTTCTA, the binding signal was 1.39 fold enrichment (6-mer frequency, TF over GST control).
Turning to GACCTG, the binding signal is 1.21 fold enrichment (6-mer frequency, TF over GST control).
TCCCCG: the binding signal was 1.24 fold enrichment (6-mer frequency, TF over GST control).
Turning to AAGCAG, the binding signal was 1.19 fold enrichment (6-mer frequency, TF over GST control).
Turning to ATACTA, the binding signal is 1.13 fold enrichment (6-mer frequency, TF over GST control).
Consider TGGTAC, for which the binding signal is 1.14 fold enrichment (6-mer frequency, TF over GST control).
On the same count and under the same terms, for TAAATA the value was 1.16 fold enrichment (6-mer frequency, TF over GST control).
TAAACC: the binding signal was 1.21 fold enrichment (6-mer frequency, TF over GST control).
Consider AAAAGG, for which the binding signal was 1.21 fold enrichment (6-mer frequency, TF over GST control).
For the sequence ATTACT, the binding signal is 1.25 fold enrichment (6-mer frequency, TF over GST control).
As for GATGCG, the binding signal was 1.1 fold enrichment (6-mer frequency, TF over GST control).
On to TAGGCT, for which the binding signal is 1.09 fold enrichment (6-mer frequency, TF over GST control).
As to ATATTT, the binding signal is 1.65 fold enrichment (6-mer frequency, TF over GST control).
Consider TTTGGC, for which the binding signal is 1.18 fold enrichment (6-mer frequency, TF over GST control).
As to TACGTC, the binding signal is 1.23 fold enrichment (6-mer frequency, TF over GST control).
For the sequence TATACC, the binding signal is 1.22 fold enrichment (6-mer frequency, TF over GST control).

The target in the next test is T2, ETV3 (Homo sapiens, UniProt P41162-2 1-143).
T2 sequence: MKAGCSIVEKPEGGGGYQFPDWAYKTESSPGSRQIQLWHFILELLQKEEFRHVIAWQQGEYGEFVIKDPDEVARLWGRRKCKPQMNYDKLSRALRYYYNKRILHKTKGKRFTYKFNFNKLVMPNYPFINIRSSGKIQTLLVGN
The description is as above. The note with it: protein: recombinant; tags: N-terminal GST; dsDNA, one strand shown. In outline: as §1
For CAAACT, the binding signal is 1.13 fold enrichment (6-mer frequency, TF over GST control).
Regarding ACGGCC, the binding signal was 1.13 fold enrichment (6-mer frequency, TF over GST control).
CATTTC: the binding signal is 1.87 fold enrichment (6-mer frequency, TF over GST control).
CGTTAT: the binding signal was 1.18 fold enrichment (6-mer frequency, TF over GST control).
Turning to ATATGT, the binding signal is 1.1 fold enrichment (6-mer frequency, TF over GST control).
On to GAAACG, for which the binding signal was 1.28 fold enrichment (6-mer frequency, TF over GST control).
With ATGATT, the binding signal is 1.3 fold enrichment (6-mer frequency, TF over GST control).
Consider CTGCCC, for which the binding signal is 1.37 fold enrichment (6-mer frequency, TF over GST control).
Same read-out and setting: for TCCGGG the value was 1.71 fold enrichment (6-mer frequency, TF over GST control); for CCCCCA, 1.3 fold enrichment (6-mer frequency, TF over GST control); for ATAGTT, 1.31 fold enrichment (6-mer frequency, TF over GST control).
Consider ATGTAC, for which the binding signal is 1.19 fold enrichment (6-mer frequency, TF over GST control).
On to ATGGGT, for which the binding signal was 1.3 fold enrichment (6-mer frequency, TF over GST control).
With CCGAGC, the binding signal was 1.04 fold enrichment (6-mer frequency, TF over GST control).
Turning to CCCTTG, the binding signal was 1.13 fold enrichment (6-mer frequency, TF over GST control).
As to TTGCTA, the binding signal was 1.28 fold enrichment (6-mer frequency, TF over GST control).
Regarding CACAAC, the binding signal is 1.22 fold enrichment (6-mer frequency, TF over GST control).
Turning to GATTTG, the binding signal was 1.1 fold enrichment (6-mer frequency, TF over GST control).
On to GAAACA, for which the binding signal is 1.37 fold enrichment (6-mer frequency, TF over GST control).
Take GGATGC: the binding signal was 1.3 fold enrichment (6-mer frequency, TF over GST control).
CAGGAA: the binding signal is 1.72 fold enrichment (6-mer frequency, TF over GST control).
CCCATC: the binding signal was 1.14 fold enrichment (6-mer frequency, TF over GST control).
For ACCCAC, the binding signal is 1.13 fold enrichment (6-mer frequency, TF over GST control).
Take CCTTAT: the binding signal is 1.39 fold enrichment (6-mer frequency, TF over GST control).
Turning to CTTCTA, the binding signal is 1.2 fold enrichment (6-mer frequency, TF over GST control).
For GACCTG, the binding signal was 1.17 fold enrichment (6-mer frequency, TF over GST control).
As to TCCCCG, the binding signal is 1.27 fold enrichment (6-mer frequency, TF over GST control).
AAGCAG: the binding signal was 1.1 fold enrichment (6-mer frequency, TF over GST control).
Turning to ATACTA, the binding signal was 1.14 fold enrichment (6-mer frequency, TF over GST control).
For the sequence TGGTAC, the binding signal is 1.14 fold enrichment (6-mer frequency, TF over GST control).
On the same count and under the same terms, in the case of TAAATA it was 1.28 fold enrichment (6-mer frequency, TF over GST control); in that of TAAACC, 1.26 fold enrichment (6-mer frequency, TF over GST control); in that of AAAAGG, 1.13 fold enrichment (6-mer frequency, TF over GST control).
On the same count and under the same terms, for ATTACT the value was 1.29 fold enrichment (6-mer frequency, TF over GST control); for GATGCG, 1.23 fold enrichment (6-mer frequency, TF over GST control); for TAGGCT, 1.14 fold enrichment (6-mer frequency, TF over GST control).
As for ATATTT, the binding signal is 1.65 fold enrichment (6-mer frequency, TF over GST control).
Still for that read-out and setting: for TTTGGC the value was 1.21 fold enrichment (6-mer frequency, TF over GST control).
Same read-out and setting: in the case of TACGTC it was 1.14 fold enrichment (6-mer frequency, TF over GST control).
As to TATACC, the binding signal is 1.26 fold enrichment (6-mer frequency, TF over GST control).

In a further test the target is ETV6 (Homo sapiens, UniProt P41212 1-452). Described as above. The note with it: protein: recombinant; tags: N-terminal GST; dsDNA, one strand shown. In outline: as §1
ETV6, sequence (P41212 whole entry): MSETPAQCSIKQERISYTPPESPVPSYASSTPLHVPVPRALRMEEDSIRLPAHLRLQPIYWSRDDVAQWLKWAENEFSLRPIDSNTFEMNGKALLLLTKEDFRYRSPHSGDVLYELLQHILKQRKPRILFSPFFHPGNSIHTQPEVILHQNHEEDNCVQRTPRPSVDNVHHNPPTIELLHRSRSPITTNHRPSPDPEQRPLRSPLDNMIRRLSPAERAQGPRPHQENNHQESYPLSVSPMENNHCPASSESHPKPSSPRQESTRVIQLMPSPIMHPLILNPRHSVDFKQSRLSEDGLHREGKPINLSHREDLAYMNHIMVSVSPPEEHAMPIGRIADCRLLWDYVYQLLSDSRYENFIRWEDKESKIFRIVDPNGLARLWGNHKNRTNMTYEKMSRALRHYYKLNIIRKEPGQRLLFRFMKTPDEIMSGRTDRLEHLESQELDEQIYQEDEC
Regarding CAAACT, the binding signal was 1.21 fold enrichment (6-mer frequency, TF over GST control).
On to ACGGCC, for which the binding signal is 1.08 fold enrichment (6-mer frequency, TF over GST control).
On to CATTTC, for which the binding signal was 2.02 fold enrichment (6-mer frequency, TF over GST control).
The same measure, in the same setting: for CGTTAT the value was 1.09 fold enrichment (6-mer frequency, TF over GST control); for ATATGT, 1.07 fold enrichment (6-mer frequency, TF over GST control); for GAAACG, 1.34 fold enrichment (6-mer frequency, TF over GST control).
Take ATGATT: the binding signal is 1.19 fold enrichment (6-mer frequency, TF over GST control).
On the same count and under the same terms, for CTGCCC the value was 1.16 fold enrichment (6-mer frequency, TF over GST control); for TCCGGG, 1.77 fold enrichment (6-mer frequency, TF over GST control).
For the sequence CCCCCA, the binding signal is 1.19 fold enrichment (6-mer frequency, TF over GST control).
Still for that read-out and setting: in the case of ATAGTT it was 1.21 fold enrichment (6-mer frequency, TF over GST control).
Consider ATGTAC, for which the binding signal is 1.32 fold enrichment (6-mer frequency, TF over GST control).
As to ATGGGT, the binding signal is 1.33 fold enrichment (6-mer frequency, TF over GST control).
On to CCGAGC, for which the binding signal is 1.13 fold enrichment (6-mer frequency, TF over GST control).
Turning to CCCTTG, the binding signal is 1.17 fold enrichment (6-mer frequency, TF over GST control).
Still for that read-out and setting: for TTGCTA the value was 1.23 fold enrichment (6-mer frequency, TF over GST control); for CACAAC, 1.24 fold enrichment (6-mer frequency, TF over GST control).
Consider GATTTG, for which the binding signal was 1.09 fold enrichment (6-mer frequency, TF over GST control).
On the same count and under the same terms, for GAAACA the value was 1.45 fold enrichment (6-mer frequency, TF over GST control).
Still for that read-out and setting: in the case of GGATGC it was 1.15 fold enrichment (6-mer frequency, TF over GST control); in that of CAGGAA, 1.83 fold enrichment (6-mer frequency, TF over GST control).
Consider CCCATC, for which the binding signal was 1.1 fold enrichment (6-mer frequency, TF over GST control).
For the sequence ACCCAC, the binding signal is 1.2 fold enrichment (6-mer frequency, TF over GST control).
For the sequence CCTTAT, the binding signal is 1.42 fold enrichment (6-mer frequency, TF over GST control).
For the sequence CTTCTA, the binding signal is 1.4 fold enrichment (6-mer frequency, TF over GST control).
As to GACCTG, the binding signal is 1.14 fold enrichment (6-mer frequency, TF over GST control).
For the sequence TCCCCG, the binding signal is 1.13 fold enrichment (6-mer frequency, TF over GST control).
In the case of AAGCAG, the binding signal was 1.11 fold enrichment (6-mer frequency, TF over GST control).
Turning to ATACTA, the binding signal is 1.11 fold enrichment (6-mer frequency, TF over GST control).
For TGGTAC, the binding signal was 1.14 fold enrichment (6-mer frequency, TF over GST control).
For TAAATA, the binding signal is 1.32 fold enrichment (6-mer frequency, TF over GST control).
For TAAACC, the binding signal is 1.29 fold enrichment (6-mer frequency, TF over GST control).
With AAAAGG, the binding signal is 1.19 fold enrichment (6-mer frequency, TF over GST control).
With ATTACT, the binding signal was 1.37 fold enrichment (6-mer frequency, TF over GST control).
Turning to GATGCG, the binding signal was 1.12 fold enrichment (6-mer frequency, TF over GST control).
For the sequence TAGGCT, the binding signal is 1.24 fold enrichment (6-mer frequency, TF over GST control).
As for ATATTT, the binding signal is 1.57 fold enrichment (6-mer frequency, TF over GST control).
Take TTTGGC: the binding signal was 1.26 fold enrichment (6-mer frequency, TF over GST control).
On to TACGTC, for which the binding signal was 1.37 fold enrichment (6-mer frequency, TF over GST control).
For TATACC, the binding signal is 1.21 fold enrichment (6-mer frequency, TF over GST control).
